The source of these data is PubChem BioAssay (EPA / NIEHS).

Read-out in test [1]: TIMP metallopeptidase inhibitor 1 (TIMP1), TIMP1 (gene 7076)
Kind of test: BSK_hDFCGF_TIMP1: BioMAP Diversity Plus: hDFCGF Assay for TIMP metallopeptidase inhibitor 1 (TIMP1) Biomarker Activity (AID 2283062). The note with it: primary human foreskin fibroblasts; actives raise or lower the signal. A digest of the protocol:
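Bidirectional curve fitting against DMSO baseline yielded this endpoint, based on ELISA detection of TIMP-1 in primary human foreskin fibroblasts exposed to compound for 24 h.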

Read-out in test [2]: Monokine induced gamma interferon (MIG), CXCL9 (gene 4283)
The test can be described thus: BSK_hDFCGF_MIG: BioMAP Diversity Plus: hDFCGF Assay for Monokine induced gamma interferon (MIG) Biomarker Activity (AID 2283063). The note with it: primary human foreskin fibroblasts; actives raise or lower the signal. Summed up:
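Endpoint derived by bidirectional fitting relative to DMSO; MIG quantified via ELISA in primary human foreskin fibroblasts harvested 24 h after dosing.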

Read-out in test [3]: Matrix Metallopeptidase 1 (MMP1), MMP1 (gene 4312)
Kind of test: BSK_hDFCGF_MMP1: BioMAP Diversity Plus: hDFCGF Assay for Matrix Metallopeptidase 1 (MMP1) Biomarker Activity (AID 2283064). Conditions: primary human foreskin fibroblasts; actives raise or lower the signal. A digest of the protocol: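 ELISA read-out of MMP1 from human foreskin fibroblasts (primary skin cells), 24 h post-dose. Gain or loss of signal was fitted bidirectionally versus DMSO negative control; cytotoxicity was checked by SRB in parallel cultures.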

Read-out in test [4]: Vascular cell adhesion molecule 1 (VCAM1), VCAM1 (gene 7412)
Kind of test: BSK_hDFCGF_VCAM1: BioMAP Diversity Plus: hDFCGF Assay for Vascular cell adhesion molecule 1 (VCAM1) Biomarker Activity (AID 2283065).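 On AC50: VCAM-1 protein level quantified by ELISA after 24 h chemical exposure.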 Conditions: primary human foreskin fibroblasts; actives raise or lower the signal. A digest of the protocol:
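Measured after 24 h chemical treatment of primary human skin fibroblasts, VCAM-1 was detected by ELISA and concentration-response analysed in both directions versus DMSO vehicle.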

Read-out in test [5]: Plasminogen activator inhibitor-1 (PAI1), SERPINE1 (gene 5054)
Kind of test: BSK_hDFCGF_PAI1: BioMAP Diversity Plus: hDFCGF Assay for Plasminogen activator inhibitor-1 (PAI1) Biomarker Activity (AID 2283066). Conditions: primary human foreskin fibroblasts; actives raise or lower the signal. Summed up: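 PAI-1 levels in human dermal foreskin fibroblasts were quantified by ELISA 24 h after dosing, with gain or loss analysed against DMSO. Overt cytotoxicity was checked by sulforhodamine B total-protein staining in parallel cultures.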

Read-out in test [6]: Intercellular Adhesion Molecule 1 (ICAM1), ICAM1 (gene 3383)
Kind of test: BSK_KF3CT_ICAM1: BioMAP Diversity Plus: KF3CT Assay for Intercellular Adhesion Molecule 1 (ICAM1) Biomarker Activity (AID 2283067). Conditions: primary human keratinocytes with fibroblasts; actives raise or lower the signal. A digest of the protocol:
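Bidirectional curve fitting against a DMSO baseline was applied to ICAM-1 ELISA signal from primary human skin co-cultures harvested 24 h after treatment, with SRB staining of parallel wells for overt cytotoxicity.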

Read-out in test [7]: Interferon-gamma inducible Protein 10 (IP10), CXCL10 (gene 3627)
The test can be described thus: BSK_KF3CT_IP10: BioMAP Diversity Plus: KF3CT Assay for Interferon-gamma inducible Protein 10 (IP10) Biomarker Activity (AID 2283068). Conditions: primary human keratinocytes with fibroblasts; actives raise or lower the signal. Summed up:
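In a primary skin co-culture of keratinocytes and fibroblasts, IP-10 is quantified by ELISA at 24 h after dosing. SRB staining of parallel wells monitors overt toxicity. Curves are fitted both directions against DMSO.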

Test [8] in a line: BSK_KF3CT_SRB: Viability Assessment in the BioMAP Diversity Plus: KF3CT Assay (AID 2283069).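 Further: read 24 h after compound addition.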 The note with it: primary human keratinocytes with fibroblasts. Summed up: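 SRB read-out at 560 nm (0.1% stain, TCA-fixed cells) gauges overt cytotoxicity in a human skin keratinocyte–fibroblast co-culture 24 h post-dosing. Signal change was fitted bidirectionally relative to DMSO control.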

Read-out in test [9]: Interleukin-1 alpha (IL1a), IL1A (gene 3552)
The test can be described thus: BSK_KF3CT_IL1a: BioMAP Diversity Plus: KF3CT Assay for Interleukin-1 alpha (IL1a) Biomarker Activity (AID 2283070). The note with it: primary human keratinocytes with fibroblasts; actives raise or lower the signal. A digest of the protocol: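 Primary skin co-culture (keratinocytes, foreskin fibroblasts), 24 h exposure; ELISA for IL-1a; bidirectional curve fit vs DMSO.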

Read-out in test [10]: Transforming growth factor beta 1 (TGFb1), TGFB1 (gene 7040)
Kind of test: BSK_KF3CT_TGFb1: BioMAP Diversity Plus: KF3CT Assay for Transforming growth factor beta 1 (TGFb1) Biomarker Activity (AID 2283072). Conditions: primary human keratinocytes with fibroblasts; actives raise or lower the signal. Summed up:
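ELISA quantifies TGF-b1 at 24 h post-dose in a primary human skin co-culture of keratinocytes and fibroblasts, with gain or loss judged against DMSO. Parallel SRB total-protein staining flags overt cytotoxicity.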

Read-out in test [11]: C-C motif chemokine 2 (Homo sapiens) (UniProt P13500)
Kind of test: BSK_KF3CT_MCP1: BioMAP Diversity Plus: KF3CT Assay for Monocyte Chemoattractant Protein 1 (MCP1/CCL2) Biomarker Activity (AID 2283073). Conditions: primary human keratinocytes with fibroblasts; actives raise or lower the signal. A digest of the protocol: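 Biomarker MCP-1 is measured by ELISA in primary human keratinocytes co-cultured with foreskin fibroblasts, 24 h after chemical treatment; DMSO serves as the negative control and activity baseline.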

Read-out in test [12]: Matrix Metallopeptidase 9 (MMP9), MMP9 (gene 4318)
The test can be described thus: BSK_KF3CT_MMP9: BioMAP Diversity Plus: KF3CT Assay for Matrix Metallopeptidase 9 (MMP9) Biomarker Activity (AID 2283074).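 On AC50: MMP9 protein level quantified by ELISA in the co-culture.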 Conditions: primary human keratinocytes with fibroblasts; actives raise or lower the signal. Summed up: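 ELISA read-out of MMP-9 at 24 h post-dosing in a co-culture of human skin keratinocytes and foreskin fibroblasts. Gain or loss of signal was fitted in both directions against DMSO.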

Read-out in test [13]: urokinase plasminogen activator (uPA), PLAU (gene 5328)
The test can be described thus: BSK_KF3CT_uPA: BioMAP Diversity Plus: KF3CT Assay for urokinase plasminogen activator (uPA) Biomarker Activity (AID 2283075). Conditions: primary human keratinocytes with fibroblasts; actives raise or lower the signal. Summed up: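 Skin co-culture (keratinocytes + foreskin fibroblasts), human primary; 24 h post-dose; uPA by ELISA; gain/loss fit vs DMSO baseline.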

Read-out in test [14]: CD40, CD40 (gene 958)
Kind of test: BSK_LPS_CD40: BioMAP Diversity Plus: LPS Assay for CD40 Biomarker Activity (AID 2283076). Conditions: primary human HUVEC with PBMC; actives raise or lower the signal. Summed up: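 Using a multiplexed primary human co-culture (umbilical vein endothelium plus PBMC), CD40 was read by ELISA 24 h after dosing, with cytotoxicity tracked by sulforhodamine B staining of parallel cultures and activity fitted bidirectionally versus DMSO.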

Read-out in test [15]: E-selectin (Homo sapiens) (UniProt P16581)
The test can be described thus: BSK_LPS_Eselectin: BioMAP Diversity Plus: LPS Assay for Eselectin Biomarker Activity (AID 2283077). Conditions: primary human HUVEC with PBMC; actives raise or lower the signal. Summed up: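 Dose chemical onto LPS-driven HUVEC/PBMC co-culture; after 24 h, run ELISA for E-selectin; fit up- and down-going responses relative to DMSO control.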

Read-out in test [16]: Interleukin-1 alpha (IL1a), IL1A (gene 3552)
The test can be described thus: BSK_LPS_IL1a: BioMAP Diversity Plus: LPS Assay for Interleukin-1 alpha (IL1a) Biomarker Activity (AID 2283080). The note with it: primary human HUVEC with PBMC; actives raise or lower the signal. A digest of the protocol:
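Primary human HUVEC and PBMC co-culture stimulated with LPS is dosed and harvested at 24 h. Both increases and decreases in ELISA-measured IL-1a are scored relative to DMSO.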

Read-out in test [17]: Monocyte Chemoattractant Protein-1 (MCP1), CCL2 (gene 6347)
Kind of test: BSK_LPS_MCP1: BioMAP Diversity Plus: LPS Assay for Monocyte Chemoattractant Protein-1 (MCP1) Biomarker Activity (AID 2283081). The note with it: primary human HUVEC with PBMC; actives raise or lower the signal. A digest of the protocol:
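Values derive from bidirectional fitting against DMSO of ELISA-measured MCP-1 in a human primary endothelial and mononuclear cell co-culture, 24 h after chemical addition under LPS activation.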

Read-out in test [18]: TIMP metallopeptidase inhibitor 2 (TIMP2), TIMP2 (gene 7077)
Kind of test: BSK_KF3CT_TIMP2: BioMAP Diversity Plus: KF3CT Assay for TIMP metallopeptidase inhibitor 2 (TIMP2) Biomarker Activity (AID 2283071). The note with it: primary human keratinocytes with fibroblasts; actives raise or lower the signal. A digest of the protocol: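 TIMP-2 measured by ELISA at 24 h in human keratinocyte/fibroblast primary co-cultures exposed to chemicals. Both increases and decreases were fitted against DMSO. Parallel cultures were stained with SRB for total protein as an overt-cytotoxicity check.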

Read-out in test [19]: Interleukin-8 (IL8), CXCL8 (gene 3576)
The test can be described thus: BSK_LPS_IL8: BioMAP Diversity Plus: LPS Assay for Interleukin-8 (IL8) Biomarker Activity (AID 2283078). Conditions: primary human HUVEC with PBMC; actives raise or lower the signal. Summed up: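 In this LPS system, chemical-treated human umbilical vein endothelium/PBMC co-cultures were harvested at 24 h for IL-8 ELISA.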

Test [20] can be described thus: BSK_LPS_SRB: Viability Assessment in the BioMAP Diversity Plus: LPS Assay (AID 2283079).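 Further: total protein by sulforhodamine B absorbance as a cytotoxicity measure; measured one day after compound addition.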 The note with it: primary human HUVEC with PBMC. A digest of the protocol: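 Cytotoxicity endpoint in human endothelial–PBMC co-culture: 24 h exposure, then SRB (0.1%) staining, 560 nm read.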

Activity calls are given as the source filed them. How the source made its calls: active means hit-call score of the fitted dose curve at least 0.9, where 1 is the maximum; inactive means score below 0.9.

Chain of E-selectin (Homo sapiens) (P16581 whole entry, looked up): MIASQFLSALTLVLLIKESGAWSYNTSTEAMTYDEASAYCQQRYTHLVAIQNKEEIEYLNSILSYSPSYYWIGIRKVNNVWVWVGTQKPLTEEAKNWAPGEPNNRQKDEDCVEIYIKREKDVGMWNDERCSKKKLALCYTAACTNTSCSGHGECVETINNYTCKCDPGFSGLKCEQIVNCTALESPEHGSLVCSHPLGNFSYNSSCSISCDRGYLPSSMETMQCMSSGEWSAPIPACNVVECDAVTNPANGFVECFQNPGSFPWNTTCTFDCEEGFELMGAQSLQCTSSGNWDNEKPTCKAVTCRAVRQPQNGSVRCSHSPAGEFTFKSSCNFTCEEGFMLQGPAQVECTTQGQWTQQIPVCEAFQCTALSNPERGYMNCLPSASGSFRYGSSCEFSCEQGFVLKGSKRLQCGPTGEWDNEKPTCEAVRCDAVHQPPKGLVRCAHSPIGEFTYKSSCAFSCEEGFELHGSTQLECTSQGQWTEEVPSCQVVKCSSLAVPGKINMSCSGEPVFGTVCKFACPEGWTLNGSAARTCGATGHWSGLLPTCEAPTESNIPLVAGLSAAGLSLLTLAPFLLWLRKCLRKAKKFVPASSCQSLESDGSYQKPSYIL

In the case of `O=NO`, the result in [1], in test [2], in test [3], in test [4], in [5] and in test [6] was inactive. Besides, the result in test [7], in test [8], in [9], in [10], in test [11] and in test [12] was inactive. Also, the outcome in [13], in test [14], in [15], in test [16] and in [17] was inactive.

Regarding `Cc1cc(Cc2ccc(N)c(C)c2)ccc1N`, the outcome in test [1], in test [2], in test [3], in test [4], in [5] and in [6] was inactive. For the same compound, the result in test [7], in test [8], in test [9], in test [18], in test [10] and in test [11] was inactive. Also, the result in test [12], in [13], in [14], in test [15], in test [19] and in test [20] was inactive. Moreover, the result in test [16] and in test [17] was inactive.

Broadly, the AC50 is the midpoint of the concentration-response curve, whichever way the signal moves. Turning to `CCCCCCCCCCCCCCCCO`, the outcome in test [1], in test [3], in [4], in test [5], in test [6] and in [7] was inactive. In addition, the result in [8], in test [9], in test [18], in [10], in [12] and in [13] was inactive. Besides, the result in test [14], in test [15], in test [19], in test [16] and in test [17] was inactive. Also, the half-maximal activity concentration (AC50) in test [2] is 0.777 µM (active).

Turning to `CCCCCCCCCCCCCCOS(=O)(=O)O`, the AC50 in test [1] was 9.76 µM (active); in test [2], 7.52 µM (active); in test [3], 5.54 µM (active); in test [4] it was 7.85 µM (active); in [5] it was 9.05 µM (active); in [6], 16.2 µM (active). Also, the AC50 is 8.99 µM (active) in test [7]; 10.3 µM (active) in test [9]; 5.78 µM (active) in test [10]; 8.92 µM (active) in test [11]; 8.96 µM (active) in [12]; 9.42 µM (active) in test [13]. The result in [14], in [15], in test [16] and in [17] was inactive.

As to `Cc1ccc(-c2cc(C(F)(F)F)nn2-c2ccc(S(N)(=O)=O)cc2)cc1`, the outcome in [1], in test [2], in test [3], in test [4], in test [5] and in test [6] was inactive. Moreover, the outcome in test [7], in test [8], in test [9], in [10], in test [11] and in test [12] was inactive. Further, the result in test [13] was inactive. In addition, the AC50 in test [14] was 26.6 µM (active); in test [15], 30.9 µM (active); in test [20], 29.2 µM (active); in [16], 30.5 µM (active).

For `CCCCOC(=O)CCCCC(=O)OCCCC`, the outcome in test [1], in [2], in test [3], in test [4], in test [5] and in test [6] was inactive. Further, the result in test [7], in test [8], in test [9], in [18], in test [10] and in [12] was inactive. Moreover, the outcome in test [13], in [14], in [15], in [19], in [20] and in [16] was inactive. The outcome in test [17] was inactive.

Consider `S=c1[nH]c2ccccc2s1`, for which the outcome in [1], in [2], in test [3], in [4], in test [5] and in test [6] was inactive. For the same compound, the outcome in [7], in [9], in test [18], in test [10], in test [11] and in [12] was inactive. Also, the outcome in test [13], in test [14], in [15], in test [16] and in [17] was inactive.
